The test system of assay [1] is PRMT1 (protein arginine N-methyltransferase 1). Put plainly: PRMT1 binders on small-molecule microarrays, primary screen, biochemical, small-molecule microarray, 635 nm fluorescence (AID 1088).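 Also: binding of Prmt1 protein to compounds spotted on small-molecule microarray slides.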 The conditions noted are these: small-molecule microarray binding, higher = more signal.
Assay [2] is described as follows: yeast growth modulation, basal conditions, primary screen, YJM789 clinical isolate, OD600, 24 h (AID 1089).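 Also: growth of clinical yeast isolate S. cerevisiae YJM 789 seeded 1000 cells per well; test concentration not given here.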 As to conditions: S. cerevisiae YJM789 growth, higher = more signal, called active from +8 up or from −8 down.
The nature of assay [3]: fission yeast growth modulation, primary screen, strain 972, OD600, 24 h, no modulator (AID 1090).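 Also: basal condition with compound alone and no growth modifier present; test concentration not given here.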 The conditions noted are these: S. pombe 972 growth, higher = more signal, called active from +8 up or from −8 down.
The nature of assay [4]: S. cerevisiae growth modulation with rapamycin, primary screen, strain BY4716, OD600, 96 h (AID 1091). Also: test concentration not given here. As to conditions: higher = more signal, called active from +8 up or from −8 down.
The target of assay [5] is Torsin-1A-interacting protein 2 (Homo sapiens) (UniProt Q8NFQ8). As to the kind of experiment: LULL1 binders on small-molecule microarray, primary screen, cell lysate, human LULL1 lysate, 635/667 nm fluorescence (AID 1092).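 Also: probe is lysate of COS7 cells overexpressing human LULL1; score merges per-feature 667 nm fluorescence with signal-to-noise.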 As to conditions: hLULL1 lysate binding, 635 nm fluorescence, higher = more signal.
Assay [6] in a line: E. coli growth modulation, two-sided OD650, primary screen, E. coli filamentation project, strain DRC41, 24 h (AID 1093).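 Also: MC1000 strain lacking acrAB efflux and sulA so SOS filamentation is blocked; test concentration not given here.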 As to conditions: OD650, 24 h, higher = more signal, called active from +8 up or from −8 down.
The nature of assay [7]: small-molecule microarray binders of probe aLefty2, primary screen, biochemical, biotinylated probe, 635/667 nm fluorescence (AID 1094).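 Also: score merges spot fluorescence near 667 nm with spot signal-to-noise ratio.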 As to conditions: higher = more signal.
Assay [8] relates to Noggin (protein binding on small-molecule microarray). As to the kind of experiment: Noggin binders on small-molecule microarray, primary screen, biochemical, 635/667 nm fluorescence (AID 1095).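 Also: score merges 667 nm feature fluorescence with signal to noise over triplicate slides.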 As to conditions: 635 nm fluorescence, higher = more signal.
In assay [9] the target is Neurogenic locus notch homolog protein 3 (Homo sapiens) (UniProt Q9UM47). Put plainly: NOTCH3 binders on small-molecule microarray, primary screen, biochemical, 635/667 nm fluorescence (AID 1096). The conditions noted are these: NOTCH3 binding, 635 nm fluorescence, higher = more signal.
A short description of assay [10]: small-molecule microarray binders of probe aEGFR, primary screen, biochemical, biotinylated probe, 635/667 nm fluorescence (AID 1097).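 Also: probe is a biotinylated anti-EGFR antibody binding compounds printed on slides; score combines fluorescence near 667 nm and signal to noise of each spot.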 As to conditions: higher = more signal.
In assay [11] the test system is Plasmodium falciparum Sir2 (PF13_0152, Sir2A). Put plainly: pfSir2 binders on small-molecule microarrays, primary screen, biochemical, small-molecule microarray, 635 nm fluorescence (AID 1098).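 Also: score merges spot fluorescence intensity with its signal-to-noise ratio.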 As to conditions: small-molecule microarray binding, fluorescence 635 nm; higher = more signal.
The nature of assay [12]: small-molecule microarray binders of probe aDKK1, primary screen, biochemical, biotinylated probe, 635/667 nm fluorescence (AID 1099).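 Also: score merges 667nm spot fluorescence with signal to noise across triplicate slides; reference of the scale not given here.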 The conditions noted are these: higher = more signal.
Assay [13] in a line: small-molecule microarray binders of probe aCHRDL2, primary screen, biochemical, biotinylated probe, 635/667 nm fluorescence (AID 1100). The conditions noted are these: higher = more signal.
Assay [14] can be described thus: splicing luciferase reporter signal modulators, primary screen, spliceosome inhibition project, cell-based, HEK293, splice +/- reporter (AID 1101).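 Also: HEK293 cells carrying a splicing-competent luciferase reporter gene; test concentration not given here.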 As to conditions: luminescence, 24 h, higher = more signal, called active from +8 up or from −8 down. On the technique in general: Reporter assays use an easily measured gene product as a stand-in for the process of interest.

Assay [15] has as its target Fibroblast growth factor 10 (Homo sapiens) (UniProt O15520). As to the kind of experiment: FGF10 binders on small-molecule microarrays, primary screen, biochemical, small-molecule microarray, 635 nm fluorescence (AID 1102). As to conditions: FGF10 binding, fluorescence 635 nm, higher = more signal.
Assay [16] concerns glycogen synthase kinase-3 (GSK3A per assay name; protocol says GSK3B). As to the kind of experiment: GSK3 binders on small-molecule microarrays, primary screen, biochemical, small-molecule microarray, 635 nm fluorescence, GSK3A (AID 1103). Also: the record names both GSK3A and GSK3B. As to conditions: small-molecule microarray binding, fluorescence 635 nm; higher = more signal.
In assay [17] the target is Epidermal growth factor receptor (Homo sapiens) (UniProt P00533). As to the kind of experiment: EGFR binders on small-molecule microarrays, primary screen, biochemical, small-molecule microarray, 635 nm fluorescence (AID 1104).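 Also: score merges 667 nm emission intensity with spot signal to noise over triplicate slides.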 The conditions noted are these: EGFR binding, higher = more signal.
Assay [18] addresses Follistatin-related protein 3 (Homo sapiens) (UniProt O95633). Put plainly: FSTL3 binders on small-molecule microarrays, primary screen, biochemical, small-molecule microarray, 635 nm fluorescence (AID 1105).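 Also: score merges emission near 667 nm and signal to noise per printed spot across three slides.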 As to conditions: FSTL3 binding, higher = more signal.
Assay [19] concerns the target Dickkopf-related protein 1 (Homo sapiens) (UniProt O94907). As to the kind of experiment: DKK1 binders on small-molecule microarrays, primary screen, biochemical, small-molecule microarray, 635 nm fluorescence scan (AID 1106).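 Also: score merges emission near 667 nm with signal to noise over three replicate slides.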 As to conditions: DKK1 binding, higher = more signal.
Assay [20] deals with Inhibin beta A chain (activin A). As to the kind of experiment: INHBA (activin A) binders on microarrays, primary screen, biochemical, small-molecule microarray, 635 nm fluorescence scan (AID 1107).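 Also: mouse activin A protein probed at 4.33 µg/mL on printed slides; score merges bound-protein fluorescence near 667 nm with spot signal-to-noise.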 As to conditions: small-molecule microarray binding, higher = more signal.

Activity calls are given as the source filed them.

Sequence of Follistatin-related protein 3 (Homo sapiens) (O95633 whole entry, looked up): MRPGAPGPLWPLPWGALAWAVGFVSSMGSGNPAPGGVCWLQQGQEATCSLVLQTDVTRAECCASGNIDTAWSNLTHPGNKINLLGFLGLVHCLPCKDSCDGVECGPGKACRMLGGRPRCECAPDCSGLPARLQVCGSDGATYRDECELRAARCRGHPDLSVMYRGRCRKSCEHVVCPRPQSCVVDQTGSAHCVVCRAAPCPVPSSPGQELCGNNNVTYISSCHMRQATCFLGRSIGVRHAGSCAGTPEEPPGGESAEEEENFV
Sequence of Torsin-1A-interacting protein 2 (Homo sapiens) (Q8NFQ8 whole entry, looked up): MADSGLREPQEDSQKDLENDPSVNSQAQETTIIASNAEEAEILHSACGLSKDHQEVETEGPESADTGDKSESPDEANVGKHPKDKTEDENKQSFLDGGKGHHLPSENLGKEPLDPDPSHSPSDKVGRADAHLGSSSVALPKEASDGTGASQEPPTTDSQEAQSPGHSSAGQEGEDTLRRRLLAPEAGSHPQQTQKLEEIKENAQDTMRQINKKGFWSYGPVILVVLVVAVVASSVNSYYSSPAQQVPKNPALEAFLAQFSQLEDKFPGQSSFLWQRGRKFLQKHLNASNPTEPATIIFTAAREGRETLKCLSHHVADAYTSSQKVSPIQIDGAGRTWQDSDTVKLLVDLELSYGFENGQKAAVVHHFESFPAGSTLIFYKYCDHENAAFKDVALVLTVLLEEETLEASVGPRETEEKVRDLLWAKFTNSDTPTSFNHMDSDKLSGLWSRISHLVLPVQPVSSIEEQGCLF
Sequence of Neurogenic locus notch homolog protein 3 (Homo sapiens) (Q9UM47 whole entry, looked up): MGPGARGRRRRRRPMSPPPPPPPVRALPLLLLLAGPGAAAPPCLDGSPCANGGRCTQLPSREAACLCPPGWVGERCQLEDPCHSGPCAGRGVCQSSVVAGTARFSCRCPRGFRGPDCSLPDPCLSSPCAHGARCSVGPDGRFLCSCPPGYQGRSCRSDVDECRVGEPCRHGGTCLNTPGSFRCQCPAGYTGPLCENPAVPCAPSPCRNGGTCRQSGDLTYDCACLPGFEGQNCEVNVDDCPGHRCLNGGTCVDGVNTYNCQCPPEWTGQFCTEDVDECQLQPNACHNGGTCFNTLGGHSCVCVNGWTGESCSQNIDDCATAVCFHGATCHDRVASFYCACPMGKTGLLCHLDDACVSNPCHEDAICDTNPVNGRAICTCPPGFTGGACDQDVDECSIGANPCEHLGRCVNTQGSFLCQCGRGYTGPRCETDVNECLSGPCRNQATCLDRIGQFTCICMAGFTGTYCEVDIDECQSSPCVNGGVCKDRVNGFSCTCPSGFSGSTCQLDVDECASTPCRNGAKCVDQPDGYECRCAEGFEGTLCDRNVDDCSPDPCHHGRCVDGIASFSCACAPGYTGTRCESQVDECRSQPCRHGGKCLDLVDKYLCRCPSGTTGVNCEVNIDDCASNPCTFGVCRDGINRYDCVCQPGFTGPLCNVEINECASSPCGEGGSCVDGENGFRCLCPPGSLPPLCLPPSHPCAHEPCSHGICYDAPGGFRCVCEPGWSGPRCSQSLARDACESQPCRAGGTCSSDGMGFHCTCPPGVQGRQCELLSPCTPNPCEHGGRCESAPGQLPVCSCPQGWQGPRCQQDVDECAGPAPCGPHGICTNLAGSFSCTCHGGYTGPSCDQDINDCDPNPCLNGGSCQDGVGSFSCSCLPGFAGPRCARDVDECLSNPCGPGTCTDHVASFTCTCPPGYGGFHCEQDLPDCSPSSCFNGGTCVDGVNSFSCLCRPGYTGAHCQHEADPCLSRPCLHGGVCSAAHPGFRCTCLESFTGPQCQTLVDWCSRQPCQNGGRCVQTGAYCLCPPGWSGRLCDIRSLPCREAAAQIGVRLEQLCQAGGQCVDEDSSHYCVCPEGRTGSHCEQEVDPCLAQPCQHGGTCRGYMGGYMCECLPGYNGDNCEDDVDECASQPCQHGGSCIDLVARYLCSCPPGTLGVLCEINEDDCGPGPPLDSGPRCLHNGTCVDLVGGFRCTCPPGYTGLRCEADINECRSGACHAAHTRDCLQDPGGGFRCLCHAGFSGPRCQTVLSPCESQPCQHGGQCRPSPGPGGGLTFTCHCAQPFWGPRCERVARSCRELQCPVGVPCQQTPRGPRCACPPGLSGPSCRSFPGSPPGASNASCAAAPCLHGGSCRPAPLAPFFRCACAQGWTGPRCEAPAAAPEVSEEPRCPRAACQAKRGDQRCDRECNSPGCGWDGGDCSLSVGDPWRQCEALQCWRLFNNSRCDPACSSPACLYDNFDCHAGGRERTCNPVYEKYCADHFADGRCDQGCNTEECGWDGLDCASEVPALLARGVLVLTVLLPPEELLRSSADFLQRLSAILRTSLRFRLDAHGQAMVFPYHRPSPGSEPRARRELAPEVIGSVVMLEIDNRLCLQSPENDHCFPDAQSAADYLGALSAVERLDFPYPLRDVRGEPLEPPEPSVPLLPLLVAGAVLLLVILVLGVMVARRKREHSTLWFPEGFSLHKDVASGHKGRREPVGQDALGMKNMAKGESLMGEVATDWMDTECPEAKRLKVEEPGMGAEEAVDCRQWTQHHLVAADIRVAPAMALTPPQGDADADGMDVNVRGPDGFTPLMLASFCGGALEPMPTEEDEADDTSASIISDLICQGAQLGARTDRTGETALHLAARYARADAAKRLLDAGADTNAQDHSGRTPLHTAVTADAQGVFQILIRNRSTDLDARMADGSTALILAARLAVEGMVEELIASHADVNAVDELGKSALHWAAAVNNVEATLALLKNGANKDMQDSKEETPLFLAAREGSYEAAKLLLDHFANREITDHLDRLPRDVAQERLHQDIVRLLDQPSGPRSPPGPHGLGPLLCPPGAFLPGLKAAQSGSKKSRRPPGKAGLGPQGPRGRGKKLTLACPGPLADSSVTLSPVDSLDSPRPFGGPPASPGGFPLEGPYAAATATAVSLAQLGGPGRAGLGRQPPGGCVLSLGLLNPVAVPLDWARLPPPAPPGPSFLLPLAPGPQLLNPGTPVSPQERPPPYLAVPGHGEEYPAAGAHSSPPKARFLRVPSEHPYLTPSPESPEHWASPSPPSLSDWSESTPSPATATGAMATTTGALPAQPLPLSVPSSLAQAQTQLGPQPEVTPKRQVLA
Sequence of Epidermal growth factor receptor (Homo sapiens) (P00533 whole entry, looked up): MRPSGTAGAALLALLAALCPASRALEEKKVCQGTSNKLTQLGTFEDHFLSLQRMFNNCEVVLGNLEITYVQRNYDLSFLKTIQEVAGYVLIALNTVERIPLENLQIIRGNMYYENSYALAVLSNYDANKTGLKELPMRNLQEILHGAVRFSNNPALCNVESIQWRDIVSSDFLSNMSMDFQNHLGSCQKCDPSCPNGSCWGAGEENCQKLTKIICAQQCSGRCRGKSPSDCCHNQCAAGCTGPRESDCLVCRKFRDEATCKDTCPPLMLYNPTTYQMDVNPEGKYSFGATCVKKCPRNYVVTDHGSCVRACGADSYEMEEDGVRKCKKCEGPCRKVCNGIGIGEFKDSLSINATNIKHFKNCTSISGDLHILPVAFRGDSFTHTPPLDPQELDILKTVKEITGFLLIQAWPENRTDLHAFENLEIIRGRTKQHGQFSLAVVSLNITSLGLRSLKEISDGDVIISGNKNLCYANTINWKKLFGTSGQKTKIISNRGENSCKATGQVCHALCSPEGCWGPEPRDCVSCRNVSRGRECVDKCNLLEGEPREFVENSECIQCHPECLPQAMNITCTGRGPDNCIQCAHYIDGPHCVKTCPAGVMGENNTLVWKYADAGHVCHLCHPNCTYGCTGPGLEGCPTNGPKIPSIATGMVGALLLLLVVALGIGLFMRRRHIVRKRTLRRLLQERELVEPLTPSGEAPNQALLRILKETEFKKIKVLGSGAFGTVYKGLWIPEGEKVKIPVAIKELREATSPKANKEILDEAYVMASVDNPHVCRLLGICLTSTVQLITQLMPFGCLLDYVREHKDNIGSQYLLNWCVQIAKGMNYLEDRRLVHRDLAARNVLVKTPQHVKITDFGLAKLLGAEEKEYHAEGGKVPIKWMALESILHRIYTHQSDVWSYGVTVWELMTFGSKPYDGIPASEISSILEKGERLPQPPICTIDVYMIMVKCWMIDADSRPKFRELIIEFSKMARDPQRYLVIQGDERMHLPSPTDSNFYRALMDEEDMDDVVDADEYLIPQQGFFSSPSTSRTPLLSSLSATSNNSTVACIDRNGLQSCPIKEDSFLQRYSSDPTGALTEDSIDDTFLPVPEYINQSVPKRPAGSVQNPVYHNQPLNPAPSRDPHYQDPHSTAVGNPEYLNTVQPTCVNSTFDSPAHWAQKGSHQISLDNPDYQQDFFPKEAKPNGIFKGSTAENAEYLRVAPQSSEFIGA
Sequence of Fibroblast growth factor 10 (Homo sapiens) (O15520 whole entry, looked up): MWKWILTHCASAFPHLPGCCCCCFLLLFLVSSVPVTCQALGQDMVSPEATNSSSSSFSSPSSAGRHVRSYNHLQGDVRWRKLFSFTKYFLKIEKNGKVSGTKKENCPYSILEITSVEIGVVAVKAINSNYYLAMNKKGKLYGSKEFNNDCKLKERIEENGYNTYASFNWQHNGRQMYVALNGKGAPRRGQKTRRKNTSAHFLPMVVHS
Sequence of Dickkopf-related protein 1 (Homo sapiens) (O94907 whole entry, looked up): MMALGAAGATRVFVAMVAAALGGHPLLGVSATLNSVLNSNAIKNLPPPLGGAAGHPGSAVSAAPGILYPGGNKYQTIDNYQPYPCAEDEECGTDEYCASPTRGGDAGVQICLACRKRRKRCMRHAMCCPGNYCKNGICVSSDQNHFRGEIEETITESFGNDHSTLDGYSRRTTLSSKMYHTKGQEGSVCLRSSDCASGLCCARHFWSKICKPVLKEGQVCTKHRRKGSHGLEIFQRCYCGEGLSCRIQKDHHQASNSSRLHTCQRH

`C=C(/C(=C/C[C@@H](OC(=O)c1ccncc1)c1ccc(CO)o1)c1cnc2ccccc2c1)C(C)C`: the composite z-score in [1] was 1.54; in [5], 1.1; in assay [7], -0.0569; in assay [8], 1.08; in assay [9], 1.09; in assay [10] it was 0.0009. For the same compound, the composite z-score in [11] was 0.885; in assay [12] it was 0.138; in [13], -0.157; in assay [15], 1.06; in assay [16], 1.29; in assay [17], 0.623. The composite z-score is 1.43 in assay [18], 0.574 in assay [19] and 1.58 in [20]. Further, the z-score in assay [2] is -0.0873 (inactive); in assay [3], -2.27 (inactive); in assay [4], -0.147 (inactive); in assay [6], 1.23 (inactive); in assay [14] it was 0.168 (inactive).

Regarding `COCCOC(=O)N1C(=O)[C@@]2(c3cc(C#CC4=CCCCC4)ccc31)[C@H](C(=O)NC[C@H](O)c1ccccc1)[C@H]1C(=O)O[C@H](c3ccccc3)[C@H](c3ccccc3)N1[C@@H]2c1ccc(OCCO)cc1`, the composite z-score in [1] is 1.54; in [5], 2.41; in assay [7] it was -0.003; in [8] it was 1.85; in assay [9], 1.13; in assay [10] it was -0.144. The composite z-score in assay [11] was 0.915; in assay [12], -0.18; in [13], 0.226; in assay [15], 1.29; in assay [16], 1.28; in [17], 0.483. The composite z-score in assay [18] amounted to 1.37; in [19] it was 0.817; in [20] it was 0.49. The z-score is 2.15 (inactive) in [2]; 1.44 (inactive) in assay [3]; 4.41 (inactive) in assay [4]; -0.662 (inactive) in assay [6]; -0.718 (inactive) in assay [14].

On to `O=C(NCC(F)(F)F)[C@@H]1c2ccccc2C(=O)N(Cc2ccccc2Cl)[C@H]1c1ccc(CO)cc1`, for which the composite z-score in assay [1] is -0.809; in [5] it was 1.18; in assay [7], -0.605; in assay [8] it was -1.5; in [9] it was -1.14; in assay [10], -0.0721. Also, the composite z-score in [11] was 1.68; in assay [12] it was 0.624; in [13], -0.363; in [15], -0.85; in assay [16] it was -1.1; in assay [17], -0.728. The composite z-score in assay [18] is -0.643; in assay [19] it was -0.941; in [20] it was -0.0121. For the same compound, the z-score in [2] was -0.896 (inactive); in [3], -0.243 (inactive); in [4], 0.0061 (inactive); in assay [6], 0.939 (inactive); in assay [14] it was 0.632 (inactive).

On to `CCC(=O)[C@]12O[C@@]3([C@@H]4C(=O)OCC[C@@H]41)N(Cc1ccccc1)C(C)=C(C(=O)OC)[C@@H](c1ccccc1)N3C2=O`, for which the composite z-score in assay [1] is 0.131; in [5], -0.417; in assay [7], -0.143; in assay [8], -1.66; in assay [9] it was -0.406; in assay [10] it was -0.246. Also, the composite z-score in assay [11] is 0.401; in assay [12] it was -0.393; in assay [13], -0.314; in assay [15], 0.0848; in [16], -0.588; in assay [17] it was -0.0835. The composite z-score in assay [18] was -0.782; in assay [19] it was -0.0297; in [20], 1.47. For the same compound, the z-score in [2] is -0.641 (inactive); in [3], -1.16 (inactive); in assay [4] it was -1.17 (inactive); in [6] it was 0.151 (inactive); in assay [14] it was -1.15 (inactive).

Regarding `CCCC=C(CCC)[C@@H](NC(=O)c1ccccc1)c1ccccc1`, the composite z-score in assay [1] is -0.732; in assay [5] it was 0.446; in assay [7], -0.0446; in assay [8] it was -0.96; in assay [9] it was -0.177; in [10], -0.0828. The composite z-score was -0.597 in assay [11]; 0.712 in assay [12]; 1.07 in assay [13]; -0.0829 in assay [15]; -1.87 in [16]; -0.292 in assay [17]. For the same compound, the composite z-score in assay [18] was -0.501; in [19], -0.0056; in assay [20] it was 1.16. Besides, the z-score in assay [2] was 0.0874 (inactive); in assay [3] it was -0.272 (inactive); in assay [4], 0.912 (inactive); in assay [6] it was -0.494 (inactive); in assay [14], -0.0542 (inactive).

The values above are taken from PubChem BioAssay.
